Broadly, the AC50 is the concentration at which the activity in the assay is half-maximal.

In PubChem BioAssay (EPA / NIEHS) one finds outcome and AC50 data, which are given here for three compounds.

Read-out in test [1]: Phosphatase and tensin (PTEN), PTEN (gene 5728)
Kind of test: LTEA_HepaRG_PTEN: Life Technologies and Expression Analysis (LTEA) Assay for Phosphatase and tensin (PTEN) using HepaRG (AID 2283523). Particulars: mRNA level, 48 h; actives raise or lower the signal. The essentials:
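Read-out: TaqMan qRT-PCR of PTEN transcript, normalized to three housekeeping genes, fitted in both directions against 0.5% DMSO. Differentiated human HepaRG cultures received chemicals for 48 h, eight-point half-log series topping at 100 uM.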

Read-out in test [2]: solute carrier (SLC22A1), SLC22A1 (gene 6580)
As to the kind of experiment: LTEA_HepaRG_SLC22A1: Life Technologies and Expression Analysis (LTEA) Assay for solute carrier (SLC22A1) using HepaRG (AID 2283524). As to conditions: mRNA level, 48 h; actives raise or lower the signal. The essentials:
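Transcript level of SLC22A1 quantified by qRT-PCR (normalized to three housekeeping genes) after 48 h chemical exposure of HepaRG cells, eight concentrations up to 100 µM, half-log steps, 0.5% DMSO vehicle. Gain or loss relative to DMSO fitted bidirectionally.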

Read-out in test [3]: Pyruvate Dehydrogenase Kinase 4 (PDK4), PDK4 (gene 5166)
As to the kind of experiment: LTEA_HepaRG_PDK4: Life Technologies and Expression Analysis (LTEA) Assay for Pyruvate Dehydrogenase Kinase 4 (PDK4) using HepaRG (AID 2283525). As to conditions: mRNA level, 48 h; actives raise or lower the signal. The essentials: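 Readout is qRT-PCR of PDK4 transcript, normalized to three housekeeping genes, with bidirectional fitting against 0.5% DMSO vehicle. Differentiated HepaRG cells were treated 48 h in serum-free induction medium, duplicate wells, eight-point half-log series topping at 100 uM.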

Read-out in test [4]: NAD(P)H dehydrogenase [quinone] 1 (NQO1), NQO1 (gene 1728)
Kind of test: LTEA_HepaRG_NQO1: Life Technologies and Expression Analysis (LTEA) Assay for NAD(P)H dehydrogenase [quinone] 1 (NQO1) using HepaRG (AID 2283526). Particulars: mRNA level, 48 h; actives raise or lower the signal. The essentials:
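qRT-PCR read-out (Fluidigm TaqMan), normalized to three housekeeping genes, after 48 h chemical exposure of HepaRG cells. Concentrations: eight points, top 100 uM, half-log steps, 0.5% DMSO vehicle. Gain or loss of signal fitted relative to DMSO.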

Read-out in test [5]: Nuclear factor erythroid 2-related factor 2 (Homo sapiens) (UniProt Q16236)
As to the kind of experiment: LTEA_HepaRG_NFE2L2: Life Technologies and Expression Analysis (LTEA) Assay for Nuclear factor erythroid 2-related factor 2 (NFE2L2) Transcription Factor using HepaRG (AID 2283527). Particulars: mRNA level, 48 h; actives raise or lower the signal. The essentials:
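NFE2L2 transcript level was read by qRT-PCR (housekeeping ACTB/GAPDH/POLR2A normalisation) after 48 h chemical treatment of HepaRG in serum-free induction medium. Duplicate 8-point half-log curves, top 100 uM, 0.5% DMSO vehicle; up- or down-regulation fitted against vehicle.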

Read-out in test [6]: succinate dehydrogenase complex iron sulfur subunit B (SDHB), SDHB (gene 6390)
As to the kind of experiment: LTEA_HepaRG_SDHB: Life Technologies and Expression Analysis (LTEA) Assay for succinate dehydrogenase complex iron sulfur subunit B (SDHB) using HepaRG (AID 2283528). As to conditions: mRNA level, 48 h; actives raise or lower the signal. The essentials:
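Readout is SDHB transcript level by qRT-PCR, normalised to three housekeeping genes and fitted bidirectionally against 0.5% DMSO vehicle. Human HepaRG cells were treated for 48 h at up to 100 uM.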

Read-out in test [7]: Signal transducer and activator of transcription 3 (Homo sapiens) (UniProt P40763)
Kind of test: LTEA_HepaRG_STAT3: Life Technologies and Expression Analysis (LTEA) Assay for Signal transducer and activator of transcription (STAT3) using HepaRG (AID 2283529). As to conditions: mRNA level, 48 h; actives raise or lower the signal. The essentials: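 STAT3 transcript quantified by qRT-PCR against three housekeeping genes (ACTB, GAPDH, POLR2A), fitted both directions relative to DMSO. HepaRG cultures exposed 48 h to eight half-log concentrations, top 100 uM, 0.5% DMSO, serum-free induction medium.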

Read-out in test [8]: solute carrier (SLCO1B1), SLCO1B1 (gene 10599)
As to the kind of experiment: LTEA_HepaRG_SLCO1B1: Life Technologies and Expression Analysis (LTEA) Assay for solute carrier (SLCO1B1) using HepaRG (AID 2283530). As to conditions: mRNA level, 48 h; actives raise or lower the signal. The essentials: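 Human HepaRG cultures treated for 48 h with an eight-concentration half-log series topping at 100 uM; SLCO1B1 measured by qRT-PCR and fitted bidirectionally relative to DMSO.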

Read-out in test [9]: sulfotransferase 2A1 (SULT2A1), SULT2A1 (gene 6822)
Kind of test: LTEA_HepaRG_SULT2A1: Life Technologies and Expression Analysis (LTEA) Assay for sulfotransferase 2A1 (SULT2A1) using HepaRG (AID 2283531). As to conditions: mRNA level, 48 h; actives raise or lower the signal. The essentials:
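Gene-expression endpoint in a human liver cell line: SULT2A1 mRNA change after 48 h chemical treatment, curves fitted in both directions relative to 0.5% DMSO vehicle. Concentrations spanned eight half-log steps from 100 uM.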

Read-out in test [10]: Transforming Growth Factor (TGFA), TGFA (gene 7039)
As to the kind of experiment: LTEA_HepaRG_TGFA: Life Technologies and Expression Analysis (LTEA) Assay for Transforming Growth Factor (TGFA) using HepaRG (AID 2283532). Particulars: mRNA level, 48 h; actives raise or lower the signal. The method in brief:
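TGFA transcript quantified by qRT-PCR (Fluidigm arrays) against three housekeeping genes, after 48 hours chemical treatment of HepaRG cells. Top concentration 100 uM with half-log dilutions, 8 points, duplicates, 0.5% DMSO.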

Read-out in test [11]: Transforming Growth Factor (TGFB1), TGFB1 (gene 7040)
Kind of test: LTEA_HepaRG_TGFB1: Life Technologies and Expression Analysis (LTEA) Assay for Transforming Growth Factor (TGFB1) Transporter using HepaRG (AID 2283533). Particulars: mRNA level, 48 h; actives raise or lower the signal. The method in brief:
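Eight-point concentration-response (max 100 uM, half-log) in HepaRG under serum-free induction conditions, 48 h. TGFB1 mRNA by qRT-PCR, housekeeping-normalized.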

Read-out in a further test: TIMP1, TIMP1 (gene 7076)
As to the kind of experiment: LTEA_HepaRG_TIMP1: Life Technologies and Expression Analysis (LTEA) Assay for TIMP1 using HepaRG (AID 2283534). Particulars: mRNA level, 48 h; actives raise or lower the signal. The essentials:
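TIMP1 induction or repression in HepaRG cells after 48 h chemical exposure (eight concentrations, highest 100 uM), assessed by normalized qRT-PCR with bidirectional fitting to DMSO controls.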

Read-out in test [12]: Tumor necrosis factor receptor 1 (TNFRSF1A), TNFRSF1A (gene 7132)
Kind of test: LTEA_HepaRG_TNFRSF1A: Life Technologies and Expression Analysis (LTEA) Assay for Tumor necrosis factor receptor 1 (TNFRSF1A) using HepaRG (AID 2283535). As to conditions: mRNA level, 48 h; actives raise or lower the signal. The essentials: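 Assay uses 48 h chemical treatment of differentiated HepaRG monolayers, tested in duplicate at eight concentrations from 100 uM downward in 0.5% DMSO. mRNA is normalized to ACTB, GAPDH and POLR2A, with induction or suppression fitted relative to vehicle.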

Read-out in test [13]: Thyroid Hormone Responsive (THRSP), THRSP (gene 7069)
Kind of test: LTEA_HepaRG_THRSP: Life Technologies and Expression Analysis (LTEA) Assay for Thyroid Hormone Responsive (THRSP) using HepaRG (AID 2283536). Particulars: mRNA level, 48 h; actives raise or lower the signal. The method in brief: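 THRSP transcript quantified by Fluidigm qRT-PCR against three housekeeping genes after 48 h chemical exposure of HepaRG cells in serum-free induction medium; eight-point half-log series, top 100 uM, 0.5% DMSO vehicle, duplicate wells.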

Read-out in test [14]: Cellular tumor antigen p53 (Homo sapiens) (UniProt P04637)
Kind of test: LTEA_HepaRG_TP53: Life Technologies and Expression Analysis (LTEA) Assay for Tumor Protein P53 (TP53) using HepaRG (AID 2283537). Particulars: mRNA level, 48 h; actives raise or lower the signal. The method in brief: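 Read-out is TP53 transcript level by microfluidic qRT-PCR, normalised to three housekeeping genes and fitted bidirectionally against DMSO. Human HepaRG cells received compounds for 48 h, highest concentration 100 uM.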

Read-out in test [15]: UDP glucuronosyltransferase (UGT1A1), UGT1A1 (gene 54658)
As to the kind of experiment: LTEA_HepaRG_UGT1A1: Life Technologies and Expression Analysis (LTEA) Assay for UDP glucuronosyltransferase (UGT1A1) using HepaRG (AID 2283538). As to conditions: mRNA level, 48 h; actives raise or lower the signal. The essentials:
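HepaRG, 48 h chemical exposure (top 100 uM, half-log 8-pt, 0.5% DMSO vehicle), duplicate wells; qRT-PCR (TaqMan, Fluidigm array) for UGT1A1 mRNA, housekeeping-normalized; bidirectional curve fit vs DMSO baseline.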

Read-out in test [16]: UDP glucuronosyltransferase (UGT1A6), UGT1A6 (gene 54578)
Kind of test: LTEA_HepaRG_UGT1A6: Life Technologies and Expression Analysis (LTEA) Assay for UDP glucuronosyltransferase (UGT1A6) using HepaRG (AID 2283539). As to conditions: mRNA level, 48 h; actives raise or lower the signal. The essentials: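 Measures mRNA change in HepaRG hepatic cells exposed 48 h to chemicals (eight-point, maximum 100 uM, 0.5% DMSO vehicle) in serum-free induction medium. Expression normalized to endogenous controls; DMSO served as negative control and baseline.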

Test [17] is described as follows: LTEA_HepaRG_LDH_cytotoxicity: Cytotoxicity Assessment in the Life Technologies and Expression Analysis (LTEA) Assay (AID 2283563; active means hit-call score of the fitted dose curve at least 0.9, where 1 is the maximum). The essentials:
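Spent-medium LDH after 48 h chemical exposure of HepaRG cells in serum-free induction medium; eight concentrations, half-log dilutions from 100 uM, duplicate wells, fitted upward relative to 0.5% DMSO.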

Test [18] is described as follows: ATG_XTT_Cytotoxicity: Cytotoxicity Assessment in the Attagene TRANS-FACTORIAL HepG2 Assay (AID 2283584; active means hit-call score of the fitted dose curve at least 0.9, where 1 is the maximum). The method in brief:
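24 h chemical exposure of reporter-transfected HepG2; XTT signal loss vs DMSO indicates cytotoxicity.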

Read-out in test [19]: X-box binding protein 1 (XBP1), XBP1 (gene 7494)
Kind of test: LTEA_HepaRG_XBP1: Life Technologies and Expression Analysis (LTEA) Assay for X-box binding protein 1 (XBP1) using HepaRG (AID 2283540). Particulars: mRNA level, 48 h; actives raise or lower the signal. The method in brief:
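Eight concentrations (half-log, highest 100 uM, 0.5% DMSO) tested in duplicate on HepaRG cells over 48 h in serum-free induction medium; qRT-PCR of XBP1 normalised to ACTB, GAPDH, POLR2A.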

Structures are written as SMILES. Inconclusive results are not listed. Active and inactive are the calls of the source. How the source made its calls, unless noted: active means hit-call score of the fitted dose curve at least 0.9, where 1 is the maximum; inactive means score below 0.9.

Sequence of Nuclear factor erythroid 2-related factor 2 (Homo sapiens) (Q16236 whole entry, looked up): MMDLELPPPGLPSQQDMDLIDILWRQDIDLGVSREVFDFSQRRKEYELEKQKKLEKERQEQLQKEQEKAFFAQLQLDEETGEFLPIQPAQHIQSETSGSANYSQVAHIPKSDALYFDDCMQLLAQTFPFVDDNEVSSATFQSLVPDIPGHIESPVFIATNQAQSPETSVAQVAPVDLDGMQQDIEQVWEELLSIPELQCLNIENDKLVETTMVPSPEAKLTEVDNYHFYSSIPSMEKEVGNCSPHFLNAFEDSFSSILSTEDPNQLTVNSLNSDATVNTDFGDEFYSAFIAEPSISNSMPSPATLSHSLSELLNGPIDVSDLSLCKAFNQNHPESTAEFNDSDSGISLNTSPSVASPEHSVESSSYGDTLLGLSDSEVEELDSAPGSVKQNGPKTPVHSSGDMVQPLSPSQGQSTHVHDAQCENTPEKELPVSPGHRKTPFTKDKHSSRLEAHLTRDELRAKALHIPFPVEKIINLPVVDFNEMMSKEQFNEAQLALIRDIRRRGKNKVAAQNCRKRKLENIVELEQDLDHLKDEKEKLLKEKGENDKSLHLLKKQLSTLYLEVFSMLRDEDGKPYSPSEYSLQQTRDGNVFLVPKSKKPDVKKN
Sequence of Cellular tumor antigen p53 (Homo sapiens) (P04637 whole entry, looked up): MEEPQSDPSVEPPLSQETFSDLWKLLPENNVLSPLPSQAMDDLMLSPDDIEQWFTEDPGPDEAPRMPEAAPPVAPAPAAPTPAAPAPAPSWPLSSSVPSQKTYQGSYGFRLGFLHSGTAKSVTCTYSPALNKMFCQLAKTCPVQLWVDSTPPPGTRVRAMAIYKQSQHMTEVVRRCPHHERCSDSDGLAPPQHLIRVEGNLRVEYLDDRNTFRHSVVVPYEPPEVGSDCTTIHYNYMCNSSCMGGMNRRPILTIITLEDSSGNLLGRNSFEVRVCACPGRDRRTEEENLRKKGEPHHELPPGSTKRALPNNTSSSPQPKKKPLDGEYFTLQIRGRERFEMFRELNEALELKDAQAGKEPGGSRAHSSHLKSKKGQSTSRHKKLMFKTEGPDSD
Sequence of Signal transducer and activator of transcription 3 (Homo sapiens) (P40763 whole entry, looked up): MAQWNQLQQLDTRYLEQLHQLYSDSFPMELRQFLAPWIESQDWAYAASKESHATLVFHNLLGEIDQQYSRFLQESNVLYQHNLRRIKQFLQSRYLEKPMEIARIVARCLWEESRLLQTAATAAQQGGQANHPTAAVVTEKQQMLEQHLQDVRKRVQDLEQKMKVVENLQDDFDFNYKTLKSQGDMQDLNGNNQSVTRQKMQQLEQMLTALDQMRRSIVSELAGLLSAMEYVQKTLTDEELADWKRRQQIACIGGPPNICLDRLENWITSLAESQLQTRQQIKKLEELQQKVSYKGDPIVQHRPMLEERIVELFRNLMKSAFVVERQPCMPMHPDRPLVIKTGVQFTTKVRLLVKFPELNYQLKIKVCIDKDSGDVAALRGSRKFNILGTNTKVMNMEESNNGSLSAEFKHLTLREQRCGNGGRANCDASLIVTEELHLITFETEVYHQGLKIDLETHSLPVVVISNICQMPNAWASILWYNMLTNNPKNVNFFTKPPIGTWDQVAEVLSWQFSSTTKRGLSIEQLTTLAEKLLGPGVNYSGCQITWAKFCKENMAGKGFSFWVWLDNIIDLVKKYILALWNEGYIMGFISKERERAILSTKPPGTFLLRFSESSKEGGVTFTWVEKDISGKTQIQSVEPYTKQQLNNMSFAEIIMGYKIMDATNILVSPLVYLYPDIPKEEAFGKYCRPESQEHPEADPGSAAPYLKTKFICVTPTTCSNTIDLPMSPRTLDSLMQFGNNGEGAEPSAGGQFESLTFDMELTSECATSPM

As for `Cn1c(=O)c2c(ncn2C)n(C)c1=O`, the outcome in [1], in test [2], in [3], in [4], in test [5] and in [6] was inactive. Besides, the outcome in [7] is “inactive”; in [8] it was “inactive”; in [9], “inactive”; in test [10] it was “inactive”; in [11], “inactive”; with TIMP1, TIMP1 (gene 7076), “inactive”. The outcome in [12], in test [13], in [14], in [15], in test [16] and in [17] was inactive. In addition, in [18], the call was inactive.

For `Oc1ccc2c(c1)-c1ccccc1C2`, the call in [1], in test [2], in [4], in test [6], in [7] and in [8] was inactive. Besides, the outcome in test [9] is “inactive”; in [10] it was “inactive”; in test [11] it was “inactive”; with TIMP1, TIMP1 (gene 7076), “inactive”; in [12], “inactive”; in test [14], “inactive”. Also, the call in test [16], in test [19], in test [17] and in test [18] was inactive. Moreover, the AC50 is 25.2 µM (active) in [3], 21.4 µM (active) in [5] and 30.4 µM (active) in test [15].

For the compound `CC(C)CCO`, the call in [1], in test [2], in test [3], in test [4], in test [5] and in [6] was inactive. Besides, the outcome in test [7] is “inactive”; in [8], “inactive”; in test [9], “inactive”; in test [10] it was “inactive”; in test [11], “inactive”; in the test with TIMP1, TIMP1 (gene 7076), “inactive”. In addition, the compound was called inactive in [12], in test [13], in test [14], in test [15], in test [16] and in [17].
